DT40 TDP1 no CPT = qHTS for Inhibitors of human tyrosyl-DNA phosphodiesterase 1 (TDP1): qHTS in cells in absence of CPT; DT40 Tdp1-/- hTDP1 cells, no CPT, ATP luminescence, 48 h; Potency, µM (titrated, usually from 46.2 µM), for the others: top-dose activity change, negative = growth inhibition, actives largely listed as inhibitors; 420,000 compounds, 15% hits; further: nearly all actives have a fitted effect of over 55% in size
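Camptothecin absent (DMSO only). Human TDP1-complemented DT40 knockout cells, 400 cells/well, 37 °C for minimum 48 hr; ATP measured via CellTiter-Glo, 30 min dark incubation, luminescence.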
KB-3-1 cytotox = KB-3-1 parental cell cytotoxicity; 400,000 compounds, 1.4% hits; KB-3-1 viability, CellTiter-Glo ATP luminescence, 72 h; Potency, µM (titrated, usually from 46.1 µM), most hits filed as cytotoxic; AID 1347075; further: nearly all actives have a fitted effect of over 60% in size
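Parental KB-3-1 viability, qHTS format: 72 h compound exposure, 37 °C; CellTiter-Glo; media-only wells and DMSO plates as controls; concentration-effect fits on corrected data.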
DT40 TDP1 CPT = DT40-hTDP1 cell growth loss with CPT; chicken DT40 Tdp1-/-;hTDP1 cells + 20 nM CPT, ATP luminescence, 48 h; AID 686979; 420,000 compounds, 12% hits; Potency, µM (doses to about 46.2 µM), for inactives: at the top dose activity change, negative = growth inhibition, actives largely listed as inhibitors; further: nearly all actives have a fitted effect of over 55% in size
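Chicken DT40 Tdp1-/- cells complemented with human TDP1, 400 cells/well, exposed to compounds plus 20 nM camptothecin for at least 48 h at 37 C; viability read as ATP content by CellTiter-Glo luminescence.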
HT1080NT lethal = kills 2HG-producing HT-1080-NT fibrosarcoma cells | HT-1080-NT fibrosarcoma viability, CellTiter-Glo ATP luminescence, 48 h | Potency, µM (series often up to 46.1 µM), for inactives: at the highest dose activity, negative = less viability, hits mostly cytotoxic | 360,000 compounds, 1.6% hits | AID 686970;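 further: NT is the 2HG producing partner of a matched IDH1 knockdown line; 0% = DMSO-treated cells and -100% = media-only wells without cells; nearly all actives have a fitted effect of over 55% in size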
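Viability by CellTiter-Glo luminescence after 48 h compound exposure at 37C of HT-1080-NT cells (750/well, RPMI, 5% FBS). % activity scaled between DMSO wells and medium-only wells, then curve-fitted and categorized by curve class.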
HT1080 IDH1KD tx = toxicity to HT-1080 IDH1 knockdown cells (counter line); HT-1080 IDH1 knockdown viability, ATP luminescence, 48 h; Potency, µM (series often up to 46.1 µM), for inactives: top-dose activity, negative = toxicity, hits mostly cytotoxic; 360,000 compounds, 2% hits; AID 686971;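 further: 0% = DMSO wells and -100% = cell-free medium wells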
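Luminescent ATP read-out (CellTiter-Glo, 10 min at room temperature) after 48 h compound exposure at 37 °C gave viability of IDH1-knockdown HT-1080 cells. Activity was normalised to DMSO and cell-free wells, then fitted as concentration-response curves.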
KB-V1 cytotox = kills drug-selected multidrug resistant KB-V1 cells | Potency, µM (highest dose often 46.1 µM), actives largely listed as cytotoxic | 400,000 compounds, 3.4% hits | KB-V1 MDR cells viability, CellTiter-Glo, 72 h; further: nearly all actives have a fitted effect of over 60% in size
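qHTS viability screen in drug-selected KB-V1 MDR cells: 72 h compound treatment at 37 degrees C, ATP luminescence end point.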
An asterisk follows results filed as active; i = inactive; ? = inconclusive; · = not tested or not shown; [ ] = dose if it differs, or a comment. Only some compounds are listed: those with a hit (about 19% of all), similar ones and a draw of the others. The call rests on the fitted dose curve; in most records, active means well fitted curve in the direction sought with a large enough effect; inconclusive means small, poorly fitted or top-dose-only effect, or another doubt; inactive means no such curve, though single readings can be large; an effect the other way counts as inactive or inconclusive. Unless noted, on the % scale 0 is the no-effect control and ±100 the full control effect; potency means the concentration at half of the fitted maximal effect.

SMILES	DT40 TDP1 no CPT	KB-3-1 cytotox	DT40 TDP1 CPT	HT1080NT lethal	HT1080 IDH1KD tx	KB-V1 cytotox
O=C(CS(=O)c1ccc(C(F)(F)F)cc1[N+](=O)[O-])Oc1ccccc1 (stereo unspecified)	4.6µM*	?	5.8µM*	16µM*	16µM*	?
Cc1cc(NC(=S)NC(=O)/C=C/c2ccc(S(=O)(=O)N3CCOCC3)cc2)ccc1Br	15µM*	?	?	-3%	13%	i
Cc1nn(-c2ccccc2)c2c1N(CCCC(=O)NCc1ccc(Cl)cc1)C(=O)CS2	23µM*	i	26µM*	·	·	i
N#C/C(=C/C1=C(N2CCOCC2)C(=C/c2ccccc2)/CC1)C(=O)Nc1ccccc1F	16µM*	?	13µM*	0%	4%	i
Cc1cc(C)cc(-n2nnc(-c3nsc(NC(=O)c4ccccc4Cl)n3)c2C)c1	?	i	-30%	·	·	i
CCOc1c(Br)cc(C(N)=O)cc1OCc1ccccc1	-21%	i	16%	-19%	-12%	i
CNC(=O)/C=C1\NC(C)(C)Cc2c1ccc1ccccc21	21µM*	?	21µM*	-17%	-13%	?
O=C(CC1OCC2CCCN2C1=O)Nc1ccc([N+](=O)[O-])cc1 (stereo unspecified)	?	i	16µM*	12%	16%	i
O=C(Cn1cnc2c(nc3n2CCCCC3)c1=O)Nc1ccc(F)cc1	-3%	i	-6%	·	·	i
CN(c1ccccc1)S(=O)(=O)c1cccc(NC(=O)CSc2nnc(N)s2)c1	8.2µM*	?	8.2µM*	0%	-5%	?
CCOC(=O)C1C(=O)CC(C)(O)C(C(=O)OCC)C1/C=C/c1ccccc1 (stereo unspecified)	-13%	i	-24%	1%	-1%	18µM*
CCOC(=O)C1CCCN(C(=O)c2ccc3ccccc3c2)CC1 (stereo unspecified)	?	i	?	-2%	6%	i
CC(C)c1ccc(NC(=O)CN(C)S(=O)(=O)c2ccc3c(c2)n(C)c(=O)c(=O)n3C)cc1	?	i	-30%	·	·	i
COC(=O)[C@@]12CCCN1[C@H](c1ccc(-c3cccc(Cl)c3)c(OC)c1)[C@H]1C(=O)N(C)C(=O)[C@H]12	16µM*	i	15µM*	0%	-2%	i
CS(=O)(=O)N1CCCCC1CCN1CCCCC1 (stereo unspecified)	-3%	i	3%	13%	22%	i
CCCCn1nnnc1C1(C)CCC(=O)N1Cc1cccc(F)c1 (stereo unspecified)	-3%	i	-2%	19%	21%	i
Cc1ccc2c(c1)c(=O)c1c3n2CCN(C(=O)CCl)C3CC1 (stereo unspecified)	16µM*	i	26µM*	-4%	-4%	i
Nc1c(C(=O)N/N=C/c2cccnc2)oc2nc(-c3ccco3)cc(-c3ccco3)c12	0.46µM*	i	2.9µM*	0%	-10%	i
O=C(O)CCN1C(=O)/C(=C2\C(=O)N(Cc3ccc(F)cc3)c3ccccc32)SC1=S	15µM*	i	16µM*	11%	10%	i
c1ccc(NC2=NCCN2CCC2CCCC2)cc1	-18%	i	?	9%	13%	i
O=C(NCCCc1nc2ccccc2n1CCCCOc1ccccc1)C1CCCCC1	13µM*	?	?	·	·	?
O=C(Cn1c2[n+](c3ccc(C(F)(F)F)cc31)CCCCC2)Nc1ccccc1	-29%	i	?	0%	-1%	i
CN(c1ccccc1)S(=O)(=O)c1cccc(NC(=O)CSc2ncn[nH]2)c1	5.8µM*	?	8.2µM*	-3%	-16%	i
CCN(CC)CCOC(=O)c1ccc(NC(=O)c2cc3c(=O)n(CC)c4ccccc4c3s2)cc1	5.2µM*	i	5.2µM*	·	·	i
CC(=O)N1c2ccc(S(=O)(=O)N3CCC(C(=O)Nc4cccc(C)c4C)CC3)cc2CC1C (stereo unspecified)	-18%	i	?	0%	8%	i
SMILES	DT40 TDP1 no CPT	KB-3-1 cytotox	DT40 TDP1 CPT	HT1080NT lethal	HT1080 IDH1KD tx	KB-V1 cytotox
O=C(N/N=C/c1cn(-c2cccs2)nc1-c1ccccc1)c1ccccc1Br	23µM*	i	23µM*	-15%	-29%	i
Cc1nc(N2CCOCC2)sc1C=O	7%	i	2%	4%	4%	i
COc1cc(CN2CCCC(C(=O)c3ccccc3SC)C2)cc(OC)c1 (stereo unspecified)	?	i	15µM*	?	?	?
COc1cccc(CNC(=O)CNS(=O)(=O)c2ccc3nc(C)sc3c2)c1	15µM*	·	?	·	·	·
CCN(C(=O)CSc1nc(-c2ccccc2)no1)c1cccc(C)c1	1.5µM*	6.5µM*	1.6µM*	·	·	i
CCc1nc2ccccc2c(=O)n1NC(=O)c1c(O)c2cccc3c2n(c1=O)CCC3	?	?	?	8%	6%	?
CN(C)CCN(C(=O)c1ccc2ccccc2c1)c1nc2cc3c(cc2s1)OCCO3	?	i	?	-4%	-4%	i
CCc1ccc(NC(=O)Nc2cn(C)c(=O)c3ccccc23)cc1	21µM*	·	21µM*	·	·	·
CCCNC(=O)c1ccc(Cn2cc(C(F)(F)F)ccc2=O)cc1	14%	i	10%	3%	24%	i
COc1ccc(-c2cc(C(=O)Nc3c(Cl)cc(Cl)cc3Cl)c3ccccc3n2)cc1OC	?	i	?	6%	0%	?
Cc1ccc(-c2cc(C(=O)N3CCCc4ccccc43)c3ccccc3n2)cc1	23µM*	?	?	-3%	-1%	23µM*
CC(=O)c1cccc(OCC(=O)Nc2cc(S(=O)(=O)N3CCOCC3)ccc2N2CCCC2)c1	-4%	?	-12%	0%	1%	i
Cc1ccc(NC(=O)CN2C(=O)CSc3ccc(S(=O)(=O)N(C)C)cc32)cc1C	?	i	16µM*	·	·	i
CCn1c(=O)c2cc(C(=O)NCCCN(C)Cc3ccccc3)sc2c2ccccc21	?	?	?	·	·	i
Cc1cc(O)c(C(c2ccccc2)N2CCC(C)CC2)c(=O)n1Cc1ccco1 (stereo unspecified)	-9%	i	-13%	·	·	i
CCCCCn1c(NCc2ccc(OC)cc2)nc2ccccc21	23µM*	?	16µM*	·	·	?
COc1ccc(-c2cccc(-c3cc(=O)oc4cc(OC)cc(OC)c34)c2)cc1	0.65µM*	0.65µM*	1.3µM*	?	0.58µM*	1.2µM*
O=C(O)c1nc2nc(Cl)c(Cl)nc2[nH]1	-12%	?	-5%	-9%	-1%	i

Bioassay records (PubChem)
